The results in this text go back to PubChem BioAssay (NCI).

Where “and” joins values, the source holds several entries; their conditions need not be identical. Equal values may be shown once. The panel holds about 83,000 compounds, 20% with a hit somewhere; the sample as a whole holds those more often.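 96-well plates, one dose, 48 hours. Percent growth reported; active if below 10.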 Calls of active or inactive are those of the source.

Test in all cases: NCI-60 one-dose screen, 48 h (100 = growth as untreated, 0 = no growth, -100 = all killed)
The test system of experiment [1] is MCF7 breast.
Experiment [2] relates to RPMI-8226 leukemia. The conditions noted are these: 10 µM unless noted.
Experiment [3] has as its system OVCAR-8 ovarian.
Experiment [4] concerns OVCAR-4 ovarian.
In experiment [5] the test system is SK-OV-3 ovarian.
The test system of experiment [6] is IGROV1 ovarian.
Experiment [7] concerns OVCAR-3 ovarian.
Experiment [8] concerns HS 578T breast.
Experiment [9] relates to NCI/ADR-RES ovarian.
For experiment [10], the system named is T-47D breast.
The test system of experiment [11] is BT-549 breast.
Experiment [12] has as its system MDA-MB-435 melanoma.
The test system of experiment [13] is SW-620 colon.
For experiment [14], the system named is HCT-116 colon.
Experiment [15] relates to HCC-2998 colon.
In experiment [16] the test system is KM12 colon.
Experiment [17] has as its system OVCAR-5 ovarian.

For the compound `CC1(C)Oc2ccc3c(=O)cc(-c4ccc(F)cc4)oc3c2C1C(=O)O` (stereo unspecified), the growth in experiment [1] (10 µM unless noted) is 86.7% [100 µM] (inactive) and 80.6% [100 µM] (inactive).

Turning to `CC1=CC(=O)c2ccc(C)cc2C1=O`, the growth in [1] (10 µM unless noted) was -70.7% [100 µM] (active) and -100% [100 µM] (active).

For the compound `CCN(CC)CCc1nc(-c2ccccc2)no1`, the growth is 60.9% (inactive) and 98.7% (inactive) in experiment [2]; 83.9% (inactive) and 94.4% (inactive) in experiment [3] (10 µM unless noted); 76.7% (inactive) and 103% (inactive) in experiment [4] (10 µM unless noted); 98.2% (inactive) and 99.6% (inactive) in [5] (10 µM unless noted); 78.7% (inactive) and 112% (inactive) in [6] (10 µM unless noted); 73.2% (inactive) and 112% (inactive) in experiment [7] (10 µM unless noted). For the same compound, the growth in experiment [8] (10 µM unless noted) was 98% (inactive); in [9] (10 µM unless noted), 89.8% (inactive) and 99.4% (inactive); in experiment [10] (10 µM unless noted) it was 55.8% (inactive) and 81.1% (inactive); in [11] (10 µM unless noted) it was 55.2% (inactive) and 103% (inactive); in experiment [12] (10 µM unless noted), 90.1% (inactive) and 99.3% (inactive); in experiment [13] (10 µM unless noted), 73.3% (inactive) and 114% (inactive). For the same compound, the growth in experiment [1] (10 µM unless noted) is 58.5% (inactive) and 96% (inactive); in [14] (10 µM unless noted) it was 85.5% (inactive) and 103% (inactive); in experiment [15] (10 µM unless noted), 113% (inactive) and 111% (inactive); in experiment [16] (10 µM unless noted), 85% (inactive) and 111% (inactive).

`COC(=O)c1cnn2c1n[n+]([O-])c1ccccc12`: the growth in experiment [1] (10 µM unless noted) was 68.2% [100 µM] (inactive) and 11.8% [100 µM] (inactive).

As for `CC1(C)[C@@H](OC(=O)CCC(=O)O)CC[C@]2(C)[C@H]3C(=O)C=C4[C@@H]5C[C@@](C)(C(=O)O)CC[C@]5(C)CC[C@@]4(C)[C@]3(C)CC[C@@H]12`, the growth in experiment [2] was 104% (inactive) and -42.2% (active); in experiment [3] (10 µM unless noted), 106% (inactive) and -14.1% (active); in experiment [4] (10 µM unless noted), 87.9% (inactive) and -0.335% (active); in experiment [5] (10 µM unless noted), 102% (inactive) and -64.1% (active); in experiment [7] (10 µM unless noted), 99.7% (inactive) and -94% (active); in [9] (10 µM unless noted), 107% (inactive) and -0.161% (active). For the same compound, the growth in experiment [10] (10 µM unless noted) was 90.6% (inactive) and 2.63% (active); in experiment [11] (10 µM unless noted) it was 99.7% (inactive) and -32.4% (active); in experiment [12] (10 µM unless noted), 98.8% (inactive) and -47.7% (active); in [13] (10 µM unless noted), 109% (inactive) and -37.2% (active); in [1] (10 µM unless noted), 91.2% (inactive) and 6.18% (active); in experiment [14] (10 µM unless noted) it was 95.4% (inactive) and -58.8% (active). Further, the growth in experiment [15] (10 µM unless noted) is 103% (inactive) and -71.7% (active); in [16] (10 µM unless noted) it was 97% (inactive) and -73.1% (active).

In the case of `CCN(CC)CCCC(C)Nc1ccnc2cc(Oc3ccccc3)ccc12` (stereo unspecified), the growth in experiment [3] (10 µM unless noted) is 63.1% (inactive) and 77.7% (inactive); in experiment [17] (10 µM unless noted) it was 82.7% (inactive) and 90.8% (inactive); in [4] (10 µM unless noted), 75.2% (inactive) and 92.9% (inactive); in experiment [5] (10 µM unless noted), 91.2% (inactive) and 97.2% (inactive); in [6] (10 µM unless noted), -53.5% (active) and 63.2% (inactive); in [7] (10 µM unless noted), 83.4% (inactive) and 85.8% (inactive). For the same compound, the growth in [8] (10 µM unless noted) is 69% (inactive); in experiment [9] (10 µM unless noted), 102% (inactive) and 96.9% (inactive); in [10] (10 µM unless noted), 28.8% (inactive) and 83.9% (inactive); in [11] (10 µM unless noted), 62.9% (inactive) and 86% (inactive); in [12] (10 µM unless noted), 2.5% (active) and 24.4% (inactive); in experiment [13] (10 µM unless noted) it was 55.8% (inactive) and 79.4% (inactive). The growth was 55.3% (inactive) and 82.7% (inactive) in experiment [1] (10 µM unless noted); 32% (inactive) and 54.9% (inactive) in [14] (10 µM unless noted); 90.9% (inactive) and 77.7% (inactive) in [15] (10 µM unless noted); 78.5% (inactive) and 87.2% (inactive) in experiment [16] (10 µM unless noted).

On to `CC(C)=CC(O)C/C(C)=C/CC/C(C)=C/CCC1(C)C(CCCO)/C(=C(/C)C=O)CCC1(C)O` (stereo unspecified), for which the growth in experiment [1] (10 µM unless noted) was -22.6% [100 µM] (active) and -6.67% [100 µM] (active).

Consider `N#C/C(=C/c1c(O)ccc2ccccc12)C(N)=O`, for which the growth in [2] is 88.2% (inactive); in experiment [3] (10 µM unless noted), 105% (inactive); in experiment [17] (10 µM unless noted) it was 105% (inactive); in [4] (10 µM unless noted), 92% (inactive); in experiment [5] (10 µM unless noted) it was 92.6% (inactive); in experiment [7] (10 µM unless noted), 90.1% (inactive). Moreover, the growth in experiment [8] (10 µM unless noted) is 113% (inactive); in [9] (10 µM unless noted), 94.6% (inactive); in experiment [10] (10 µM unless noted), 87.5% (inactive); in [11] (10 µM unless noted), 93.7% (inactive); in [13] (10 µM unless noted), 94.6% (inactive); in [1] (10 µM unless noted), 95.1% (inactive). Besides, the growth was 101% (inactive) in experiment [14] (10 µM unless noted) and 93.8% (inactive) in experiment [16] (10 µM unless noted).

Regarding `CC(O)Cn1cnc2c1c(=O)n(C)c(=O)n2C` (stereo unspecified), the growth in [3] (10 µM unless noted) was 97.6% (inactive); in experiment [17] (10 µM unless noted), 125% (inactive); in experiment [4] (10 µM unless noted), 96.5% (inactive); in [5] (10 µM unless noted), 103% (inactive); in experiment [6] (10 µM unless noted), 90.6% (inactive); in [7] (10 µM unless noted) it was 108% (inactive). In addition, the growth was 112% (inactive) in experiment [9] (10 µM unless noted); 85.8% (inactive) in [10] (10 µM unless noted); 83.5% (inactive) in experiment [11] (10 µM unless noted); 109% (inactive) in experiment [12] (10 µM unless noted); 113% (inactive) in experiment [13] (10 µM unless noted); 92.8% (inactive) in experiment [1] (10 µM unless noted). Moreover, the growth was 102% (inactive) in experiment [14] (10 µM unless noted), 106% (inactive) in experiment [15] (10 µM unless noted) and 104% (inactive) in experiment [16] (10 µM unless noted).

On to `CC(=O)C1=C(C)N2C(=NC3=C(CCc4ccccc43)C2c2ccc(Cl)cc2)S1` (stereo unspecified), for which the growth in experiment [1] (10 µM unless noted) is 24.9% [100 µM] (inactive) and 9.75% [100 µM] (active).

With `COc1ccc2nc(NC(=O)/C(C#N)=C/c3ccccc3)sc2c1`, the growth in [1] (10 µM unless noted) is 4.79% [100 µM] (active) and 1.62% [100 µM] (active).

Regarding `N#C/C=C1\C=CC(O)C(O)C1OC1OC(CO)C(O)C(O)C1O` (stereo unspecified), the growth in [1] (10 µM unless noted) is 92.7% [100 µM] (inactive) and 74.4% [100 µM] (inactive).

As for `O=[N+]([O-])c1ccc(-n2[nH]nnc2=S)cc1`, the growth is 102% (inactive) in experiment [2]; 107% (inactive) in experiment [3] (10 µM unless noted); 92% (inactive) in experiment [4] (10 µM unless noted); 103% (inactive) in experiment [5] (10 µM unless noted); 91.3% (inactive) in experiment [6] (10 µM unless noted); 110% (inactive) in experiment [7] (10 µM unless noted). The growth in experiment [8] (10 µM unless noted) was 104% (inactive); in experiment [9] (10 µM unless noted), 106% (inactive); in experiment [10] (10 µM unless noted) it was 103% (inactive); in [11] (10 µM unless noted), 104% (inactive); in experiment [12] (10 µM unless noted), 106% (inactive); in [13] (10 µM unless noted) it was 103% (inactive). The growth in experiment [1] (10 µM unless noted) is 95% (inactive); in experiment [14] (10 µM unless noted), 101% (inactive); in [15] (10 µM unless noted) it was 101% (inactive); in experiment [16] (10 µM unless noted), 108% (inactive).

In the case of `COc1ccc2c(c1)N(C(C)=O)CN1C(=O)CCC21` (stereo unspecified), in experiment [1] (10 µM unless noted), the growth was 86.1% [100 µM] (inactive) and 85.1% [100 µM] (inactive).

Regarding `CC#C[C@]1(O)CC[C@H]2[C@@H]3CCC4=CC(=O)CCC4=C3[C@@H](c3ccc4c(c3)OCO4)C[C@@]21C`, the growth in [3] (10 µM) is 81.6% (inactive); in experiment [3] (100 µM), -13.6% (active); in experiment [17] (10 µM) it was 109% (inactive); in experiment [17] (100 µM), 14.3% (inactive); in [4] (10 µM), 80.9% (inactive); in [4] (100 µM), 8.93% (active). The growth in [5] (10 µM) is 87.8% (inactive); in [5] (100 µM), -5.43% (active); in [6] (10 µM), 86.1% (inactive); in experiment [6] (100 µM) it was 2.61% (active); in experiment [7] (10 µM), 78% (inactive); in experiment [7] (100 µM), -40.2% (active). Also, the growth in experiment [8] (10 µM) was 79% (inactive); in [8] (100 µM) it was 0.161% (active); in [9] (10 µM), 76.7% (inactive); in [9] (100 µM), -15.3% (active); in experiment [10] (10 µM) it was 45% (inactive); in experiment [10] (100 µM) it was -16.5% (active). Further, the growth is 77.8% (inactive) in experiment [11] (10 µM); -33.1% (active) in experiment [11] (100 µM); 94.7% (inactive) in [12] (10 µM); -35.6% (active) in [12] (100 µM); 84.7% (inactive) in experiment [13] (10 µM); 4.2% (active) in experiment [13] (100 µM). Further, the growth was 82.2% (inactive) in experiment [1] (10 µM); -4.09% (active) in experiment [1] (100 µM); 78.4% (inactive) in experiment [14] (10 µM); -78.5% (active) in [14] (100 µM); 94.4% (inactive) in [15] (10 µM); -22.7% (active) in experiment [15] (100 µM). The growth is 86.3% (inactive) in experiment [16] (10 µM) and -42.3% (active) in experiment [16] (100 µM).
